For eight molecules, Potency results are on record in PubChem BioAssay (Tox21).

Records with an inconclusive call do not appear. Calls of active or inactive are those of the source. Unless noted, calls follow the shape of the full dose curve.

Test [1] is described as follows: Nuclear factor erythroid 2-related factor 2/antioxidant responsive element (Nrf2/ARE) small molecule agonists: qHTS cell viability counter screen in human keratinocytes (AID 1919968; active = well fitted curve in the direction sought with a large enough effect in the repeat runs; an effect the other way counts as inactive or inconclusive; also: nearly all actives have a fitted effect of over 55% in size). The essentials:
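After a 5 h attachment period, ARE-reporter keratinocytes were dosed with compounds in DMSO and then cultured 23 h at 37 C. Cell viability came from CellTiter-Fluor signal read after a further 1 h.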

A short description of test [2]: Nuclear factor erythroid 2-related factor 2/antioxidant responsive element (Nrf2/ARE) small molecule agonists: luciferase reporter gene qHTS assay in human keratinocytes (AID 1919969). Also: nearly all actives have a fitted effect of over 35% in size. Also: potency is read from the fitted curve at half-maximal effect.
The target of test [3] is Gonadotropin-releasing hormone receptor (Homo sapiens) (UniProt P30968). Kind of test: Human gonadotropin-releasing hormone receptor (GnRHR) small molecule agonists, calcium flux assay in GnRHR-HEK293 cells (AID 1920063). Also: nearly all actives have a fitted effect of over 35% in size. In a few lines:
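We seeded human GnRHR-expressing HEK293 cells for 18 hours, loaded them with calcium dye for an hour at 37 C, added test compounds, and recorded fluorescence intensity kinetically for three minutes.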

For test [4], the target named is KiSS-1 receptor (Homo sapiens) (UniProt Q969F8). Briefly: Human kisspeptin (KISS1R) small molecule agonists, calcium flux assay in KISS1R-HEK293 cells (AID 1920064; active = well fitted curve in the direction sought with a large enough effect in the repeat runs; an effect the other way counts as inactive or inconclusive). The essentials:
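Kinetic calcium assay, 1 s sampling over 3 min at Ex/Em 480/540, in HEK293 cells engineered with human KISS1R; compounds delivered in DMSO after 1 h dye loading.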

The nature of test [5]: G protein-coupled receptor (GPCR) small molecule agonists, calcium flux assay: HEK293 wild type cell line counter screen (AID 1920065). In a few lines:
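Calcium-sensitive dye, loaded 1 h at 37 C into cells cultured 18 h, reports compound-evoked calcium release as fluorescence (Ex/Em 480/540), measured over 3 min. Agonist mode; 15-point titrations, triplicate.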

The nature of test [6]: p53 small molecule agonists, cell-based qHTS assay with human liver microsomes (AID 1963577). In a few lines: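 p53RE-bla cells, 4,000/well, compound added after 5 h, with human liver microsomes 0.5 mg/mL and NADPH 0.5 mg/mL final; 16 h at 37 C, then LiveBLAzer 2 h RT, fluorescence.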
Test [7] is described as follows: p53 small molecule agonists, cell-based qHTS assay with rat liver microsomes (AID 1963578). In a few lines:
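p53RE-bla cells, 4,000/well, pre-incubated 5 h, then given compounds plus rat liver microsomes (0.5 mg/mL final) and NADPH (0.5 mg/mL final). Incubation 16 h at 37 C; beta-lactamase reporter read by LiveBLAzer fluorescence after 2 h at room temperature.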

The nature of test [8]: p53 small molecule agonists, cell-based qHTS assay with human liver microsomes: qHTS cell viability counter screen (AID 1963579). Also: nearly all actives have a fitted effect of over 45% in size. In a few lines:
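p53RE-bla cells, 4,000/well, dosed 5 hours after plating, with human liver microsomes (0.5 mg/mL final) plus NADPH (0.5 mg/mL final), 16 hours at 37 C. Viability read as CellTiter-Glo luminescence after 30 min at room temperature.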

A short description of test [9]: p53 small molecule agonists, cell-based qHTS assay with rat liver microsomes: qHTS cell viability counter screen (AID 1963580). Also: nearly all actives have a fitted effect of over 45% in size. In a few lines: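 HCT-116 p53RE-bla, 4,000 cells/well, 5 h pre-incubation; cpd + rat liver microsomes 0.5 mg/mL + NADPH 0.5 mg/mL (final); 16 h, 37 C; CellTiter-Glo, 30 min RT; luminescence.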
A short description of test [10]: p53 small molecule agonists, cell-based qHTS assay: qHTS cell viability counter screen (AID 1963581). Also: nearly all actives have a fitted effect of over 45% in size. The essentials: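 Following 5 h attachment, HCT-116 p53RE-bla cells took up compound for 16 h at 37 C; the reporter was read with B/G FRET substrate (2 h RT), and viability then via CellTiter-Glo ATP luminescence.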
Test [11] in a line: p53 small molecule agonists, cell-based qHTS assay (AID 1963582; active = well fitted activation curve with a large enough effect in the signal ratio in the repeat runs, not every such curve was filed as active; the % refers to the signal ratio). The essentials:
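In this cell-based concentration-response screen, a p53 response element drives beta-lactamase; cells received DMSO-borne compounds after 5 h culture and were incubated a further 16 h before FRET substrate development.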

Test [12] concerns the target 5-hydroxytryptamine receptor 2A (Homo sapiens) (UniProt P28223). Kind of test: 5-hydroxytryptamine receptor 2A (HTR2A) small molecule antagonists, cell-based qHTS assay (AID 1963586). Also: nearly all actives have a fitted effect of over 45% in size. In a few lines: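 Antagonist-mode intracellular calcium assay: DOI (4 nM) added after 5 min compound pre-incubation at room temperature to dye-loaded HTR2A-CHO cells. Fluorescence followed for 3 min, sampled every second.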

The target is the same in test [13]. Briefly: 5-hydroxytryptamine receptor 2A (HTR2A) small molecule agonists, cell-based qHTS assay (AID 1963587). Also: nearly all actives have a fitted effect of over 30% in size. The essentials: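 Kinetic calcium-flux fluorescence (2 min, 1 sec intervals) after compound addition in agonist mode. HTR2A-CHO cells were cultured 18 h, then dye-loaded 1 h at 37 C.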
For test [14], the target named is Muscarinic acetylcholine receptor M1 (Homo sapiens) (UniProt P11229). Briefly: Cholinergic receptor muscarinic 1 (CHRM1) small molecule antagonists, cell-based qHTS assay (AID 1963588). Also: nearly all actives have a fitted effect of over 40% in size. The essentials: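 CHRM1-CHO calcium-flux assay, antagonist mode. Cells were seeded 18 h, dye-loaded 1 h at 37 C and given compound for 5 min at RT, then acetylcholine was added at 50nM. FDSS fluorescence was read 3 min; 15 concentrations, three runs.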
Muscarinic acetylcholine receptor M1 (Homo sapiens), sequence (P11229 whole entry, looked up): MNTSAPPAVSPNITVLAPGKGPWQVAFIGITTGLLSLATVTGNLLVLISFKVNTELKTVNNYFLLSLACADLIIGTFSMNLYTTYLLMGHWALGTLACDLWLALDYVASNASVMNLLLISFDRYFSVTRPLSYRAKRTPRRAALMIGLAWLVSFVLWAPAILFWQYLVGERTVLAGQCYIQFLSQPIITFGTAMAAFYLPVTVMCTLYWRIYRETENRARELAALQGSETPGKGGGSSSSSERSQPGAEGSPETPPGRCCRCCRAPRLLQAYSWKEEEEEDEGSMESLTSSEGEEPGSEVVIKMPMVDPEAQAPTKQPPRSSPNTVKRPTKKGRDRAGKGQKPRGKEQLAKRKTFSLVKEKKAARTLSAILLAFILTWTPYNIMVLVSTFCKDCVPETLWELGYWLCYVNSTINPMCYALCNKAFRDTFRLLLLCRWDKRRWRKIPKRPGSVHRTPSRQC

Test [15] shares this target. Briefly: Cholinergic receptor muscarinic 1 (CHRM1) small molecule agonists, cell-based qHTS assay (AID 1963589). Also: nearly all actives have a fitted effect of over 35% in size. In a few lines: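 Measures agonist-induced intracellular calcium rise. Stable human CHRM1 CHO line, 1 h dye load at 37 C, compounds from DMSO, kinetic fluorescence read.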
Test [16] is described as follows: cAMP Responsive Elements (CRE) small molecule agonists, cell-based qHTS assay (AID 1963590). In a few lines:
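A CRE-responsive beta-lactamase reporter in HEK 293T cells was used. Treatment ran 3 h at 37 C; detection used LiveBLAzer B/G FRET substrate for 2 h at room temperature.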

Test [17] in a line: cAMP Responsive Elements (CRE) small molecule antagonists, cell-based qHTS assay (AID 1963591; active = well fitted inhibition curve with a large enough effect in the signal ratio in the repeat runs, not every such curve was filed as active; the % refers to the signal ratio). In a few lines:
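HEK293T cells carrying a CRE-driven beta-lactamase reporter receive compound and NKH477 (0.25 uM final) for 3 h. Fluorescence from LiveBLAzer B/G FRET substrate is read after 2 h at room temperature.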

The target of test [18] is Beta-2 adrenergic receptor (Homo sapiens) (UniProt P07550). Kind of test: Adrenergic beta2 receptor (ADRB2) small molecule antagonists, cell-based qHTS assay (AID 1963592). Also: series mostly up to about 92 µM; nearly all actives have a fitted effect of over 50% in size. The essentials:
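Cells (CHO, stable ADRB2 overexpression) incubated 18-20hr at 37C; compounds added from DMSO; agonist mix (1nM isoproterenol, 100uM IBMX, 25uM Ro-20-1724) added; 0.5hr RT; d2-cAMP and anti-cAMP-cryptate added; 1hr RT; 665/615 nm read.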

For test [19] the target is unchanged. Briefly: Adrenergic beta2 receptor (ADRB2) small molecule agonists, cell-based qHTS assay (AID 1963593).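 Also: CHO cells stably overexpressing human ADRB2.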 The essentials: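 CHO cells stably over-expressing ADRB2 were plated overnight at 37C, then dosed with compounds plus a stimulation mix containing 100uM IBMX and 25uM Ro-20-1724 for 0.5hr at room temperature. cAMP was measured by HTRF competition, 1hr.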

Test [20] deals with D(2) dopamine receptor (Homo sapiens) (UniProt P14416). Briefly: Dopamine D2 receptor (DRD2) small molecule agonists, cell-based qHTS assay (AID 1963594). Also: nearly all actives have a fitted effect of over 35% in size. The essentials: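 cAMP accumulation in DRD2-HEK293 cells measured by HTRF after 1 h detection; compounds added 10 min before NKH477 (200nM […]) forskolin-analogue stimulation, 30 min at room temperature, with Ro20-1724 present at 0.1 mM final.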
D(2) dopamine receptor (Homo sapiens), sequence (P14416 whole entry, looked up): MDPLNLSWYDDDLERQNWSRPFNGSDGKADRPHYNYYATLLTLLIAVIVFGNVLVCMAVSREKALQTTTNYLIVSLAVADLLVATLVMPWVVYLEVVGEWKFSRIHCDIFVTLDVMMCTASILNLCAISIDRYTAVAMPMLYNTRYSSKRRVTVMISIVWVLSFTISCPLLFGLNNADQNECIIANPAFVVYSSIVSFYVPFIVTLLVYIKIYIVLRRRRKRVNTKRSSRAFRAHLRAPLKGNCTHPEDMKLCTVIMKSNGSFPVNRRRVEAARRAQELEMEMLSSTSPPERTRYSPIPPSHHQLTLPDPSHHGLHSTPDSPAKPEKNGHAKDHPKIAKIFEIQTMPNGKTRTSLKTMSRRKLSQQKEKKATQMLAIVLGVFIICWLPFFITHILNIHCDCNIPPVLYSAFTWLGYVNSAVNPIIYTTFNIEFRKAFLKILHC

KiSS-1 receptor (Homo sapiens), sequence (Q969F8 whole entry, looked up): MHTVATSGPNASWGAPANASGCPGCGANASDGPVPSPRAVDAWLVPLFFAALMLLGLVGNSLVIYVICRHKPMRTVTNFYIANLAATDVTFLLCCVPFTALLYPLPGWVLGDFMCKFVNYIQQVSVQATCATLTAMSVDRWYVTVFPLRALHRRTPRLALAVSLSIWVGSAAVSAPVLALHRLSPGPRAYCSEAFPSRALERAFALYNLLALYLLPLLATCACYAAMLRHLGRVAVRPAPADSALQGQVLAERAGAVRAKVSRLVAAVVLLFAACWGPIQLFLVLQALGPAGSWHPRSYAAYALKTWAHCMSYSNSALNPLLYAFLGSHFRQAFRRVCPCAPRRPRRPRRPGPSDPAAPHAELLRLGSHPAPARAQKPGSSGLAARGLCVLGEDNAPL
5-hydroxytryptamine receptor 2A (Homo sapiens), sequence (P28223 whole entry, looked up): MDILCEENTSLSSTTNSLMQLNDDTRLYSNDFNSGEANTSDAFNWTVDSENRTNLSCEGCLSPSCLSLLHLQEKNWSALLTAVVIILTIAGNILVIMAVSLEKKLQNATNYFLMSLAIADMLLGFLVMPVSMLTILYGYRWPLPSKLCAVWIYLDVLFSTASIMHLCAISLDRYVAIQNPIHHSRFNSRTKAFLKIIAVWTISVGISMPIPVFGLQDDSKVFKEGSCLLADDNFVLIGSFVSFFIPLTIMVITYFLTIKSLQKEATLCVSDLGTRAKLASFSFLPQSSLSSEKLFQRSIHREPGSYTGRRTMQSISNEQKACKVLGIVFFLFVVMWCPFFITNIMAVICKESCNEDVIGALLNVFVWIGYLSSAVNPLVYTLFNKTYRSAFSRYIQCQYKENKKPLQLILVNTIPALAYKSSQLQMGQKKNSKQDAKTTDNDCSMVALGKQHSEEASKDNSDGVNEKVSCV
Gonadotropin-releasing hormone receptor (Homo sapiens), sequence (P30968 whole entry, looked up): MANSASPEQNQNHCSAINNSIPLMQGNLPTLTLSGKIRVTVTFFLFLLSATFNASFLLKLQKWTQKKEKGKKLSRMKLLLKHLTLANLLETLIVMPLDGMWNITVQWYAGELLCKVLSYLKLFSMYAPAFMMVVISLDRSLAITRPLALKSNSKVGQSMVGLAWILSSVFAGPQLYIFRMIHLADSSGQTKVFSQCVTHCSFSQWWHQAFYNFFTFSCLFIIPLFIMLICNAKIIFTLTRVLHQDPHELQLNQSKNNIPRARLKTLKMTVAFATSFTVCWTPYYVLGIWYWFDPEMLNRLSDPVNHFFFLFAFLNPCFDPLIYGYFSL
Beta-2 adrenergic receptor (Homo sapiens), sequence (P07550 whole entry, looked up): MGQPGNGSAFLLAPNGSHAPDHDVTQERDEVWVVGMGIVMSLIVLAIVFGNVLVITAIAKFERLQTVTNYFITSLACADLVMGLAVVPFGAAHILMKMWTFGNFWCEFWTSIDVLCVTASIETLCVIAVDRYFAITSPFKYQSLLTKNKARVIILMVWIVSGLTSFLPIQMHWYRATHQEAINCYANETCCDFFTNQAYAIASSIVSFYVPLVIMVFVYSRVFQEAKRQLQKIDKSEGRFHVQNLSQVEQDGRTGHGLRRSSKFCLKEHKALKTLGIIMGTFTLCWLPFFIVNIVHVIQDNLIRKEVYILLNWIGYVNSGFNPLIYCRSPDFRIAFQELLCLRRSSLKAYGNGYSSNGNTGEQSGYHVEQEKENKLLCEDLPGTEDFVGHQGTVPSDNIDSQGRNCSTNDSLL

With `CCCCN(CCCC)CCCCCCN(CCCC)CCCC`, the Potency entry in test [1], in [2], in test [3], in [4], in [5] and in [6] was “inactive” in each case. Further, the Potency entry in [7], in [8], in [9], in test [10], in test [11] and in test [12] was “inactive” each time. Besides, the Potency result in [13], in test [14], in test [15], in test [16], in [17] and in test [18] was “inactive” in each case. Moreover, the Potency result in test [19] and in test [20] was “inactive” each time.
For the molecule `O=Nc1ccc(NO)cc1`, the Potency entry in [1], in test [3], in test [4], in test [5], in test [6] and in test [7] was “inactive” in each case. Moreover, the Potency result in test [8], in test [9], in test [10], in [11], in test [12] and in test [13] was “inactive” throughout. Also, the Potency entry in test [14], in test [15], in test [16] and in test [17] was “inactive” throughout. In addition, in test [2], the Potency was 63.6 µM (active).
Turning to `C=CC(O)CCCCC` (configuration not stated), the Potency entry in test [1], in test [2], in test [3], in test [4], in test [5] and in test [6] was “inactive” in each case. Moreover, the Potency result in [7], in [8], in [9], in [10], in test [11] and in [12] was “inactive” throughout. Besides, the Potency entry in test [13], in test [14], in test [15], in test [16], in test [17] and in [18] was “inactive” each time. The Potency result in test [19] and in test [20] was “inactive” each time.
Consider `CCC(OCCCOC)OC(C)=O` (configuration not stated), for which the Potency entry in test [1], in test [2], in [3], in [4], in test [5] and in test [6] was “inactive” throughout. Further, the Potency entry in test [7], in test [8], in test [9], in test [10], in [11] and in [12] was “inactive” throughout. The Potency result in [13], in test [14], in test [15], in test [16], in test [17] and in test [18] was “inactive” throughout. Moreover, the Potency entry in test [19] and in [20] was “inactive” throughout.
`O=[N+]([O-])c1cncn1CCN1CCOCC1`: the Potency result in test [1], in test [2], in [3], in test [4], in [5] and in test [6] was “inactive” in each case. In addition, the Potency entry in test [7], in test [8], in test [9], in test [10], in test [11] and in test [12] was “inactive” in each case. For the same molecule, the Potency entry in test [13], in test [14], in test [15], in test [16], in test [17] and in test [18] was “inactive” each time. Also, the Potency entry in test [19] and in test [20] was “inactive” each time.
Consider `Cc1ncsc1CCO`, for which the Potency result in test [1], in [2], in [3], in [4], in test [5] and in test [6] was “inactive” throughout. The Potency result in test [7], in [8], in test [9], in [10], in [11] and in [12] was “inactive” in each case. For the same molecule, the Potency entry in [13], in [14], in [15], in test [16], in [17] and in test [18] was “inactive” each time. Moreover, the Potency entry in test [19] and in [20] was “inactive” in each case.
For `CCCCCCCCCC(C)=O`, the Potency result in [1], in [2], in test [3], in test [4], in test [5] and in test [6] was “inactive” throughout. For the same molecule, the Potency entry in test [7], in test [8], in test [9], in test [10], in [11] and in test [12] was “inactive” in each case. The Potency result in [13], in [14], in test [15], in [16], in [17] and in test [18] was “inactive” each time. The Potency result in test [19] and in [20] was “inactive” each time.
On to `CCOC(=O)OC(=O)OCC`, for which the Potency result in test [1], in [2], in [3], in test [4], in [5] and in [6] was “inactive” in each case. Besides, the Potency result in [7], in [8], in [9], in test [10], in test [11] and in [12] was “inactive” throughout. The Potency result in test [13], in test [14], in test [15], in [16], in test [17] and in test [18] was “inactive” in each case. For the same molecule, the Potency result in test [19] and in [20] was “inactive” throughout.
